# Substitutions are numbered along the chain they refer to.
# Tests used:
# Experiment in all cases: PBM; 200 nM protein, PBS
# Conditions in all cases: dsDNA, one strand shown
# HOXA4 [1] = target: HOXA4 (Homo sapiens, UniProt Q00056 201-287, W262R)
# HOXD13 = HOXD13 (Homo sapiens, UniProt P35453 263-343)
# HOXA4 [2] = target: HOXA4 (Homo sapiens, UniProt Q00056 201-287)
# HOXA4 [3] = target: HOXA4 (Homo sapiens, UniProt Q00056 201-287, R217L)
# HOXA4 [4] = target: HOXA4 (Homo sapiens, UniProt Q00056 201-287, W262F)
# Chain of HOXA4 (Homo sapiens, UniProt Q00056 201-287, W262F) (Q00056 201-287 W262F): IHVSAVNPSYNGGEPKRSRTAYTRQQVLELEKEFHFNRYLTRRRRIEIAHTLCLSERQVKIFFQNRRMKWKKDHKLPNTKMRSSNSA
# HOXC9 [5] = target: HOXC9 (Homo sapiens, UniProt P31274 178-260, K195R)
# Chain of HOXC9 (Homo sapiens, UniProt P31274 178-260, K195R) (P31274 178-260 K195R): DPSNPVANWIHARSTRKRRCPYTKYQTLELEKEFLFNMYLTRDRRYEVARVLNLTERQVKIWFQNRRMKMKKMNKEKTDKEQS
# PRRX1 [6] = target: PRRX1 (Homo sapiens, UniProt P54821 80-166, F113S)
# Chain of PRRX1 (Homo sapiens, UniProt P54821 80-166, F113S) (P54821 80-166 F113S): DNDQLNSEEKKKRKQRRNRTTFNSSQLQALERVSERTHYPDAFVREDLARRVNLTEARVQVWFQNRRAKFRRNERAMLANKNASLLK
# HOXC9 [7] = target: HOXC9 (Homo sapiens, UniProt P31274 178-260)
# Chain of HOXC9 (Homo sapiens, UniProt P31274 178-260) (P31274 178-260): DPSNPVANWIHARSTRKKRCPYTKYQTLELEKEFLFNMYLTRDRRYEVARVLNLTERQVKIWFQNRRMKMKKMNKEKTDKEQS
# MSX2 [8] = target: MSX2 (Homo sapiens, UniProt P35548 130-214, R199I)
# Chain of MSX2 (Homo sapiens, UniProt P35548 130-214, R199I) (P35548 130-214 R199I): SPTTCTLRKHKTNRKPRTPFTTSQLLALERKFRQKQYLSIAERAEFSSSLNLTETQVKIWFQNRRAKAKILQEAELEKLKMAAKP
# HOXC9 [9] = target: HOXC9 (Homo sapiens, UniProt P31274 178-260, R193K)
# Chain of HOXC9 (Homo sapiens, UniProt P31274 178-260, R193K) (P31274 178-260 R193K): as the sequence (P31274 178-260) above, with R16K counted along it
# MSX2 [10] = target: MSX2 (Homo sapiens, UniProt P35548 130-214)
# Chain of MSX2 (Homo sapiens, UniProt P35548 130-214) (P35548 130-214): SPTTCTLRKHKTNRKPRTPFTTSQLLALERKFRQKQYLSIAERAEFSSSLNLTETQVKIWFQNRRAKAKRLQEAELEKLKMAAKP
# HOXC9 [11] = target: HOXC9 (Homo sapiens, UniProt P31274 178-260, R222W)
# Chain of HOXC9 (Homo sapiens, UniProt P31274 178-260, R222W) (P31274 178-260 R222W): as the sequence (P31274 178-260) above, with R45W counted along it
# MSX2 [12] = target: MSX2 (Homo sapiens, UniProt P35548 130-214, F161Y)
# Chain of MSX2 (Homo sapiens, UniProt P35548 130-214, F161Y) (P35548 130-214 F161Y): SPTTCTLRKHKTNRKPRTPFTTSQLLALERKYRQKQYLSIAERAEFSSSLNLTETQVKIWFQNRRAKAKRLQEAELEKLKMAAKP
# PRRX1 [13] = target: PRRX1 (Homo sapiens, UniProt P54821 80-166)
# Chain of PRRX1 (Homo sapiens, UniProt P54821 80-166) (P54821 80-166): as the sequence (P54821 80-166 F113S) above, with S34F counted along it
# PAX4 [14] = target: T1, PAX4 (Homo sapiens, UniProt O43316 9-242, R200K)
# T1 sequence: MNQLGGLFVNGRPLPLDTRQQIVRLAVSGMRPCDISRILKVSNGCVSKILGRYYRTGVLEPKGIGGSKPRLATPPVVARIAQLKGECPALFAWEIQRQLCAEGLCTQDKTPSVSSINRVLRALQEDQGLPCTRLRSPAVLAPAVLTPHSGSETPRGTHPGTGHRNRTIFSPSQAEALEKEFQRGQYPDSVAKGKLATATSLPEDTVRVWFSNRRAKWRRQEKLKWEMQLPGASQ
# PAX4 [15] = target: T2, PAX4 (Homo sapiens, UniProt O43316 9-242)
# T2 sequence: T1 sequence with K192R
# PAX4 [16] = target: T3, PAX4 (Homo sapiens, UniProt O43316 9-242, R200Q)
# T3 sequence: T1 sequence with K192Q
# PAX4 [17] = target: T4, PAX4 (Homo sapiens, UniProt O43316 9-242, F177V)
# T4 sequence: T1 sequence with F169V, K192R
# PAX4 [18] = target: T5, PAX4 (Homo sapiens, UniProt O43316 9-242, F177Y)
# T5 sequence: T1 sequence with F169Y, K192R
# PAX4 [19] = target: T6, PAX4 (Homo sapiens, UniProt O43316 9-242, R227W)
# T6 sequence: T1 sequence with K192R, R219W
# HOXC10 [20] = target: HOXC10 (Homo sapiens, UniProt Q9NYD6 254-340)
# Chain of HOXC10 (Homo sapiens, UniProt Q9NYD6 254-340) (Q9NYD6 254-340): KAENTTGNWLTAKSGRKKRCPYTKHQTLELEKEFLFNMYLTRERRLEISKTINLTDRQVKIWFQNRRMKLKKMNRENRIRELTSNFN
# ALX3 [21] = target: ALX3 (Homo sapiens, UniProt O95076 139-225, N203Q)
# Chain of ALX3 (Homo sapiens, UniProt O95076 139-225, N203Q) (O95076 139-225 N203Q): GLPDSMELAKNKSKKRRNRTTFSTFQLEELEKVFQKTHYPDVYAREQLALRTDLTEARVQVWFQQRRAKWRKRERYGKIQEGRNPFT
# HOXC10 [22] = target: HOXC10 (Homo sapiens, UniProt Q9NYD6 254-340, K271E)
# Chain of HOXC10 (Homo sapiens, UniProt Q9NYD6 254-340, K271E) (Q9NYD6 254-340 K271E): as the sequence (Q9NYD6 254-340) above, with K18E counted along it
# ALX3 [23] = target: ALX3 (Homo sapiens, UniProt O95076 139-225)
# Chain of ALX3 (Homo sapiens, UniProt O95076 139-225) (O95076 139-225): as the sequence (O95076 139-225 N203Q) above, with Q65N counted along it
# ALX3 [24] = target: ALX3 (Homo sapiens, UniProt O95076 139-225, L168Q)
# Chain of ALX3 (Homo sapiens, UniProt O95076 139-225, L168Q) (O95076 139-225 L168Q): as the sequence (O95076 139-225 N203Q) above, with L30Q, Q65N counted along it
# ALX3 [25] = target: ALX3 (Homo sapiens, UniProt O95076 139-225, L168V)
# Chain of ALX3 (Homo sapiens, UniProt O95076 139-225, L168V) (O95076 139-225 L168V): as the sequence (O95076 139-225 N203Q) above, with L30V, Q65N counted along it
# ALX3 [26] = target: ALX3 (Homo sapiens, UniProt O95076 139-225, N203S)
# Chain of ALX3 (Homo sapiens, UniProt O95076 139-225, N203S) (O95076 139-225 N203S): as the sequence (O95076 139-225 N203Q) above, with Q65S counted along it
# NKX2-6 = target: T7, NKX2-6 (Homo sapiens, UniProt A6NCS4 118-204, R150C)
# T7 sequence: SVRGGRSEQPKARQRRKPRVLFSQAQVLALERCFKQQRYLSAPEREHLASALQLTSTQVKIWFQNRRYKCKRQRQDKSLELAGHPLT
# Chain of HOXA4 (Homo sapiens, UniProt Q00056 201-287, R217L) (Q00056 201-287 R217L): as the sequence (Q00056 201-287 W262F) above, with R17L, F62W counted along it
# Chain of HOXA4 (Homo sapiens, UniProt Q00056 201-287, W262R) (Q00056 201-287 W262R): as the sequence (Q00056 201-287 W262F) above, with F62R counted along it
# Chain of HOXA4 (Homo sapiens, UniProt Q00056 201-287) (Q00056 201-287): as the sequence (Q00056 201-287 W262F) above, with F62W counted along it
# Chain of HOXD13 (P35453 263-343): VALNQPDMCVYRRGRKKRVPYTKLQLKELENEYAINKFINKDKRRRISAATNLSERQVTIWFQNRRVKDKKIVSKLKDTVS
sequence,measurement,setting,value
GAGTAATA,binding signal,HOXA4 [1],"10.3 upbm affinity estimate (log intensity, higher = more binding, comparable within an allelic series)"
same,binding signal,HOXD13,"10.9 upbm affinity estimate (log intensity, higher = more binding, comparable within an allelic series)"
same,binding signal,HOXA4 [2],"11.7 upbm affinity estimate (log intensity, higher = more binding, comparable within an allelic series)"
CCGGCACG,binding signal,HOXA4 [1],"9.89 upbm affinity estimate (log intensity, higher = more binding, comparable within an allelic series)"
same,binding signal,HOXA4 [3],"9.91 upbm affinity estimate (log intensity, higher = more binding, comparable within an allelic series)"
same,binding signal,HOXA4 [2],"9.85 upbm affinity estimate (log intensity, higher = more binding, comparable within an allelic series)"
same,binding signal,HOXA4 [4],"9.93 upbm affinity estimate (log intensity, higher = more binding, comparable within an allelic series)"
CCCCGACC,binding signal,HOXA4 [1],"9.87 upbm affinity estimate (log intensity, higher = more binding, comparable within an allelic series)"
same,binding signal,HOXA4 [3],"9.84 upbm affinity estimate (log intensity, higher = more binding, comparable within an allelic series)"
same,binding signal,HOXA4 [2],"9.87 upbm affinity estimate (log intensity, higher = more binding, comparable within an allelic series)"
same,binding signal,HOXA4 [4],"9.99 upbm affinity estimate (log intensity, higher = more binding, comparable within an allelic series)"
AATCGATG,binding signal,HOXA4 [1],"10.4 upbm affinity estimate (log intensity, higher = more binding, comparable within an allelic series)"
same,binding signal,HOXA4 [2],"11.7 upbm affinity estimate (log intensity, higher = more binding, comparable within an allelic series)"
CCCATGGC,binding signal,HOXA4 [1],"9.82 upbm affinity estimate (log intensity, higher = more binding, comparable within an allelic series)"
same,binding signal,HOXA4 [3],"9.81 upbm affinity estimate (log intensity, higher = more binding, comparable within an allelic series)"
same,binding signal,HOXA4 [2],"9.77 upbm affinity estimate (log intensity, higher = more binding, comparable within an allelic series)"
same,binding signal,HOXA4 [4],"9.85 upbm affinity estimate (log intensity, higher = more binding, comparable within an allelic series)"
CCTCGTCC,binding signal,HOXA4 [1],"9.94 upbm affinity estimate (log intensity, higher = more binding, comparable within an allelic series)"
same,binding signal,HOXA4 [3],"9.95 upbm affinity estimate (log intensity, higher = more binding, comparable within an allelic series)"
same,binding signal,HOXA4 [2],"9.86 upbm affinity estimate (log intensity, higher = more binding, comparable within an allelic series)"
same,binding signal,HOXA4 [4],"9.98 upbm affinity estimate (log intensity, higher = more binding, comparable within an allelic series)"
CCTGCTCC,binding signal,HOXA4 [1],"9.98 upbm affinity estimate (log intensity, higher = more binding, comparable within an allelic series)"
same,binding signal,HOXA4 [3],"9.88 upbm affinity estimate (log intensity, higher = more binding, comparable within an allelic series)"
same,binding signal,HOXA4 [2],"9.83 upbm affinity estimate (log intensity, higher = more binding, comparable within an allelic series)"
same,binding signal,HOXA4 [4],"9.97 upbm affinity estimate (log intensity, higher = more binding, comparable within an allelic series)"
CCTTCCCG,binding signal,HOXA4 [1],"9.88 upbm affinity estimate (log intensity, higher = more binding, comparable within an allelic series)"
same,binding signal,HOXA4 [3],"9.86 upbm affinity estimate (log intensity, higher = more binding, comparable within an allelic series)"
same,binding signal,HOXA4 [2],"9.79 upbm affinity estimate (log intensity, higher = more binding, comparable within an allelic series)"
same,binding signal,HOXA4 [4],"9.89 upbm affinity estimate (log intensity, higher = more binding, comparable within an allelic series)"
AATCCCCC,binding signal,HOXA4 [1],"9.83 upbm affinity estimate (log intensity, higher = more binding, comparable within an allelic series)"
same,binding signal,HOXA4 [3],"9.86 upbm affinity estimate (log intensity, higher = more binding, comparable within an allelic series)"
same,binding signal,HOXA4 [2],"9.87 upbm affinity estimate (log intensity, higher = more binding, comparable within an allelic series)"
same,binding signal,HOXA4 [4],"9.73 upbm affinity estimate (log intensity, higher = more binding, comparable within an allelic series)"
CGTCAATA,binding signal,HOXA4 [1],"10.2 upbm affinity estimate (log intensity, higher = more binding, comparable within an allelic series)"
same,binding signal,HOXA4 [2],"10.9 upbm affinity estimate (log intensity, higher = more binding, comparable within an allelic series)"
GGCGCGCC,binding signal,HOXC9 [5],"9.93 upbm affinity estimate (log intensity, higher = more binding, comparable within an allelic series)"
same,binding signal,PRRX1 [6],"9.33 upbm affinity estimate (log intensity, higher = more binding, comparable within an allelic series)"
same,binding signal,HOXC9 [7],"10.1 upbm affinity estimate (log intensity, higher = more binding, comparable within an allelic series)"
same,binding signal,MSX2 [8],"9.71 upbm affinity estimate (log intensity, higher = more binding, comparable within an allelic series)"
same,binding signal,HOXC9 [9],"9.89 upbm affinity estimate (log intensity, higher = more binding, comparable within an allelic series)"
same,binding signal,MSX2 [10],"10.1 upbm affinity estimate (log intensity, higher = more binding, comparable within an allelic series)"
same,binding signal,HOXC9 [11],"9.82 upbm affinity estimate (log intensity, higher = more binding, comparable within an allelic series)"
same,binding signal,MSX2 [12],"10 upbm affinity estimate (log intensity, higher = more binding, comparable within an allelic series)"
same,binding signal,PRRX1 [13],"9.73 upbm affinity estimate (log intensity, higher = more binding, comparable within an allelic series)"
CGCTTAAC,binding signal,HOXA4 [1],"10.2 upbm affinity estimate (log intensity, higher = more binding, comparable within an allelic series)"
same,binding signal,HOXA4 [2],"11.2 upbm affinity estimate (log intensity, higher = more binding, comparable within an allelic series)"
same,binding signal,HOXA4 [4],"10.3 upbm affinity estimate (log intensity, higher = more binding, comparable within an allelic series)"
ACCGCCCG,binding signal,HOXC9 [5],"9.62 upbm affinity estimate (log intensity, higher = more binding, comparable within an allelic series)"
same,binding signal,PAX4 [14],"9.22 upbm affinity estimate (log intensity, higher = more binding, comparable within an allelic series)"
same,binding signal,PAX4 [15],"9.09 upbm affinity estimate (log intensity, higher = more binding, comparable within an allelic series)"
same,binding signal,HOXC9 [7],"9.79 upbm affinity estimate (log intensity, higher = more binding, comparable within an allelic series)"
same,binding signal,PAX4 [16],"9.24 upbm affinity estimate (log intensity, higher = more binding, comparable within an allelic series)"
same,binding signal,HOXC9 [9],"9.6 upbm affinity estimate (log intensity, higher = more binding, comparable within an allelic series)"
same,binding signal,PAX4 [17],"9.1 upbm affinity estimate (log intensity, higher = more binding, comparable within an allelic series)"
same,binding signal,PAX4 [18],"9.01 upbm affinity estimate (log intensity, higher = more binding, comparable within an allelic series)"
same,binding signal,HOXC9 [11],"9.71 upbm affinity estimate (log intensity, higher = more binding, comparable within an allelic series)"
same,binding signal,PAX4 [19],"9.19 upbm affinity estimate (log intensity, higher = more binding, comparable within an allelic series)"
AGCCCTCC,binding signal,HOXC9 [5],"9.66 upbm affinity estimate (log intensity, higher = more binding, comparable within an allelic series)"
same,binding signal,HOXC10 [20],"10 upbm affinity estimate (log intensity, higher = more binding, comparable within an allelic series)"
same,binding signal,HOXC9 [7],"9.73 upbm affinity estimate (log intensity, higher = more binding, comparable within an allelic series)"
same,binding signal,MSX2 [8],"9.53 upbm affinity estimate (log intensity, higher = more binding, comparable within an allelic series)"
same,binding signal,ALX3 [21],"7.79 upbm affinity estimate (log intensity, higher = more binding, comparable within an allelic series)"
same,binding signal,HOXC9 [9],"9.66 upbm affinity estimate (log intensity, higher = more binding, comparable within an allelic series)"
same,binding signal,HOXC10 [22],"10 upbm affinity estimate (log intensity, higher = more binding, comparable within an allelic series)"
same,binding signal,MSX2 [10],"9.44 upbm affinity estimate (log intensity, higher = more binding, comparable within an allelic series)"
same,binding signal,ALX3 [23],"7.83 upbm affinity estimate (log intensity, higher = more binding, comparable within an allelic series)"
same,binding signal,ALX3 [24],"7.75 upbm affinity estimate (log intensity, higher = more binding, comparable within an allelic series)"
same,binding signal,HOXC9 [11],"9.65 upbm affinity estimate (log intensity, higher = more binding, comparable within an allelic series)"
same,binding signal,ALX3 [25],"7.79 upbm affinity estimate (log intensity, higher = more binding, comparable within an allelic series)"
same,binding signal,MSX2 [12],"9.49 upbm affinity estimate (log intensity, higher = more binding, comparable within an allelic series)"
same,binding signal,ALX3 [26],"7.76 upbm affinity estimate (log intensity, higher = more binding, comparable within an allelic series)"
CCGGGAGC,binding signal,HOXC9 [5],"9.52 upbm affinity estimate (log intensity, higher = more binding, comparable within an allelic series)"
same,binding signal,PAX4 [14],"9.29 upbm affinity estimate (log intensity, higher = more binding, comparable within an allelic series)"
same,binding signal,PAX4 [15],"9.27 upbm affinity estimate (log intensity, higher = more binding, comparable within an allelic series)"
same,binding signal,NKX2-6,"9.24 upbm affinity estimate (log intensity, higher = more binding, comparable within an allelic series)"
same,binding signal,HOXC9 [7],"9.61 upbm affinity estimate (log intensity, higher = more binding, comparable within an allelic series)"
same,binding signal,PAX4 [16],"9.33 upbm affinity estimate (log intensity, higher = more binding, comparable within an allelic series)"
same,binding signal,HOXC9 [9],"9.49 upbm affinity estimate (log intensity, higher = more binding, comparable within an allelic series)"
same,binding signal,PAX4 [17],"9.16 upbm affinity estimate (log intensity, higher = more binding, comparable within an allelic series)"
same,binding signal,PAX4 [18],"9.2 upbm affinity estimate (log intensity, higher = more binding, comparable within an allelic series)"
same,binding signal,HOXC9 [11],"9.58 upbm affinity estimate (log intensity, higher = more binding, comparable within an allelic series)"
same,binding signal,PAX4 [19],"9.25 upbm affinity estimate (log intensity, higher = more binding, comparable within an allelic series)"
AAGCTAAT,binding signal,HOXA4 [1],"10.3 upbm affinity estimate (log intensity, higher = more binding, comparable within an allelic series)"
same,binding signal,HOXA4 [2],"12.3 upbm affinity estimate (log intensity, higher = more binding, comparable within an allelic series)"

# Reference: paper PMC11006913
